# From PubChem BioAssay (Tox21)
# Values joined by “and” are separate entries in the source; they are usually repeats but may differ in a detail not shown here. Equal entries are not always repeated. Inconclusive results are not listed. A structure can be active in one record and inactive in another. Active and inactive are the calls of the source. Calls come from the whole dose curve; as a rule, active = well fitted curve in the direction sought with a large enough effect in the repeat runs; inconclusive = weak or mixed curves; inactive = no such curve, though single readings can be large; an effect the other way counts as inactive or inconclusive.
# Assay: qHTS assay for identifying genotoxic compounds that show differential cytotoxicity against isogenic chicken DT40 cell lines with known DNA damage response pathways - Rev3 mutant cell line (AID 743014); note: nearly all actives have a fitted effect of over 55% in size
# Settings: chicken DT40 Rev3-/- viability, CellTiter-Glo, 40 h; series mostly up to 68.4 µM; activity, negative = cytotoxicity: at the top concentration
# % is set by controls: 0 for no effect and ±100 for the full control effect; potency is the fitted concentration of half-maximal effect.
SMILES,Potency,"activity, negative = cytotoxicity"
CC(Cc1ccc(C(C)(C)C)cc1)CN1C[C@@H](C)O[C@@H](C)C1 (stereo partly specified),5.45 µM (active),–
CN(C)c1ccc(N=Nc2ccccc2)cc1,–,-2.45% (inactive)
CC1(C)[C@H](C(=O)O[C@H](C#N)c2cccc(Oc3ccccc3)c2)[C@@H]1/C=C(\Cl)C(F)(F)F,50.5 µM (active),–

# Assay: qHTS assay for identifying genotoxic compounds that show differential cytotoxicity against isogenic chicken DT40 cell lines with known DNA damage response pathways - Rad54/Ku70 mutant cell line (AID 743015); note: nearly all actives have a fitted effect of over 60% in size
# Settings: DT40 Rad54/Ku70 mutant viability, CellTiter-Glo, 40 h; series mostly up to 66.8 µM; activity change, negative = cytotoxicity: at the top concentration
SMILES,"activity change, negative = cytotoxicity",Potency
CC(C)CCCCCOC(=O)c1ccccc1C(=O)OCCCCCC(C)C,-9.38% (inactive),–
CC1(C)CN=C(NN=C(/C=C/c2ccc(C(F)(F)F)cc2)/C=C/c2ccc(C(F)(F)F)cc2)NC1,–,4.33 µM (active)
CCN(CC)c1c([N+](=O)[O-])cc(C(F)(F)F)c(N)c1[N+](=O)[O-],–,17.2 µM (active)
C[C@@H]1O[C@@H](O[C@@H]2C=C3CC[C@@H]4[C@H](CC[C@]5(C)[C@@H](c6ccc(=O)oc6)CC[C@]45O)[C@@]3(C)CC2)[C@H](O)[C@H](O)[C@H]1O,–,0.127 µM (active)
Clc1ccc(CO/N=C(\Cn2ccnc2)c2ccc(Cl)cc2Cl)c(Cl)c1,–,21.1 µM (active)
CCOP(=S)(OCC)OC(Cl)C(Cl)(Cl)Cl (stereo unspecified),-7.8% (inactive),–
COc1cc(N)c(Cl)cc1C(=O)NC1CN2CCC1CC2 (stereo unspecified),5.85% (inactive),–
ClC1=C(Cl)C2(Cl)C3C(Cl)C=CC3C1(Cl)C2(Cl)Cl (stereo unspecified),–,68.6 µM (active)
CCCCOCN(C(=O)CCl)c1c(CC)cccc1CC,–,9.69 µM (active)
O=[N+]([O-])c1ccc2ccc3cccc4ccc1c2c34,-4.83% (inactive),–
O=[N+]([O-])O.O=[N+]([O-])O.[Cd],–,61.1 µM (active)
N#CSCSC#N,–,3.51 µM (active) and 1.52 µM (active)
CC1(c2ccc(Oc3ccccc3)cc2)OC(=O)N(Nc2ccccc2)C1=O (stereo unspecified),–,0.774 µM (active)
NNC(=O)c1ccccc1,-3.29% [at 95.1 µM] (inactive),–
CCCN(CC)CC1COC2(CCC(C(C)(C)C)CC2)O1 (stereo unspecified),–,1.22 µM (active)
CC(C)CC(C)(c1ccc(O)cc1)c1ccc(O)cc1,–,54.6 µM (active)
COc1ccc(OC)c(CC(C)N)c1 (stereo unspecified),0.0757% [at 95.1 µM] (inactive),–
Oc1ccc(C(c2ccc(O)cc2)(C(F)(F)F)C(F)(F)F)cc1,–,inactive and 48.6 µM (active)
CCCCCCCCCCCCCCCC[n+]1ccccc1,–,386 nM (active) [middle of 4 runs]
C[C@H]1CC[C@@H]2[C@@H](C)[C@H]3[C@H](C[C@H]4[C@@H]5CC=C6CC(O[C@@H]7O[C@H](CO)[C@H](O)[C@H](O[C@@H]8O[C@H](CO)[C@@H](O)[C@H](O)[C@H]8O)[C@H]7O[C@H]7O[C@@H](C)[C@H](O)[C@@H](O)[C@H]7O)CC[C@]6(C)[C@H]5CC[C@]34C)N2C1 (stereo partly specified),–,26.6 µM (active) and inactive
CCCOCC(=Nc1ccc(Cl)cc1C(F)(F)F)n1ccnc1,–,4.32 µM (active)
O=[N+]([O-])c1ccc(Oc2ccc(C(F)(F)F)cc2[N+](=O)[O-])cc1,–,24.3 µM (active)
O=c1[nH]c2ccccc2n1CCCN1CCC(n2c(=O)[nH]c3cc(Cl)ccc32)CC1,–,23.7 µM (active)

# Assay: qHTS assay to identify small molecule antagonists of the androgen receptor (AR) signaling pathway - cell viability counter screen (AID 743033; note: nearly all actives have a fitted effect of over 45% in size)
# Settings: AR-bla HEK293 viability, CellTiter-Glo luminescence, 16 h; series mostly up to 58.5 µM; activity change, negative = cytotoxicity: at the top concentration
SMILES,"activity change, negative = cytotoxicity",Potency
CC(C)CCCCCOC(=O)c1ccccc1C(=O)OCCCCCC(C)C,-11.2% (inactive),–
CC1(C)CN=C(NN=C(/C=C/c2ccc(C(F)(F)F)cc2)/C=C/c2ccc(C(F)(F)F)cc2)NC1,–,21.9 µM (active)
CN(C)[C@@H]1C(=O)C(C(N)=O)=C(O)[C@@]2(O)C(=O)C3=C(O)c4c(O)ccc(Cl)c4[C@@](C)(O)[C@H]3C[C@@H]12,–,inactive
C[C@@H]1O[C@@H](O[C@@H]2C=C3CC[C@@H]4[C@H](CC[C@]5(C)[C@@H](c6ccc(=O)oc6)CC[C@]45O)[C@@]3(C)CC2)[C@H](O)[C@H](O)[C@H]1O,–,0.0057 µM (active)
Clc1ccc(CO/N=C(\Cn2ccnc2)c2ccc(Cl)cc2Cl)c(Cl)c1,-2.16% (inactive),–
CCOP(=S)(OCC)OC(Cl)C(Cl)(Cl)Cl (stereo unspecified),8.92% (inactive),–
COc1cc(N)c(Cl)cc1C(=O)NC1CN2CCC1CC2 (stereo unspecified),-20.5% (inactive),–
CC(C)OS(C)(=O)=O,0.39% [at 78.9 µM] (inactive),–
ClC1=C(Cl)C2(Cl)C3C(Cl)C=CC3C1(Cl)C2(Cl)Cl (stereo unspecified),–,inactive
Clc1ccc(CCC(Cn2ccnc2)Sc2c(Cl)cccc2Cl)cc1 (stereo unspecified),-11.8% [at 27 µM] (inactive),–
Cc1cc(C)c(C2=C(OC(=O)CC(C)(C)C)C3(CCCC3)OC2=O)c(C)c1,0.593% [at 78.9 µM] (inactive),–
O=[N+]([O-])c1ccc2ccc3cccc4ccc1c2c34,-1.51% (inactive),–
CNC(C)Cc1ccc2c(c1)OCO2 (stereo unspecified),-9.64% [at 78.9 µM] (inactive),–
N#CSCSC#N,–,22.4 µM (active) and 24.3 µM (active)
CC1(c2ccc(Oc3ccccc3)cc2)OC(=O)N(Nc2ccccc2)C1=O (stereo unspecified),–,24.7 µM (active)
NNC(=O)c1ccccc1,-10.4% [at 78.9 µM] (inactive),–
CN(C)C(=S)[S-].CN(C)C(=S)[S-].[Cu+2],–,2.99 µM (active)
CCCN(CC)CC1COC2(CCC(C(C)(C)C)CC2)O1 (stereo unspecified),-14.1% (inactive),–
CC(C)CC(C)(c1ccc(O)cc1)c1ccc(O)cc1,–,55.1 µM (active)
COc1ccc(OC)c(CC(C)N)c1 (stereo unspecified),0.437% [at 78.9 µM] (inactive),–
C[C@]12CC[C@@H]3c4ccc(OC(=O)N(CCCl)CCCl)cc4CC[C@H]3[C@@H]1CC[C@@H]2O,-0.697% (inactive),–
CN(C)CCc1c[nH]c2cccc(O)c12,-7.67% (inactive),–
Clc1ccc(C(Cl)(Cl)Cl)c(Cl)c1,6.63% [at 78.9 µM] (inactive),–
CCCCCCCCCCCCCCCC[n+]1ccccc1,–,19.2 µM (active) [middle of 4 runs]
C[C@H]1CC[C@@H]2[C@@H](C)[C@H]3[C@H](C[C@H]4[C@@H]5CC=C6CC(O[C@@H]7O[C@H](CO)[C@H](O)[C@H](O[C@@H]8O[C@H](CO)[C@@H](O)[C@H](O)[C@H]8O)[C@H]7O[C@H]7O[C@@H](C)[C@H](O)[C@@H](O)[C@H]7O)CC[C@]6(C)[C@H]5CC[C@]34C)N2C1 (stereo partly specified),1.03% [at 78.9 µM] (inactive),–
CCCOCC(=Nc1ccc(Cl)cc1C(F)(F)F)n1ccnc1,–,12.3 µM (active)
CCCN(CCC)CCc1c[nH]c2ccccc12,-7.33% (inactive),–
c1ccc2c(c1)[nH]c1cnccc12,-9.55% (inactive),–
O=[N+]([O-])c1ccc(Oc2ccc(C(F)(F)F)cc2[N+](=O)[O-])cc1,-0.137% (inactive),–
O=c1[nH]c2ccccc2n1CCCN1CCC(n2c(=O)[nH]c3cc(Cl)ccc32)CC1,-17.9% (inactive),–
